Laboratory results reported in PubChem BioAssay (EPA / NIEHS).
Inconclusive results are not listed. The source made the active and inactive calls. How the source made its calls: active means hit-call score of the fitted dose curve at least 0.9, where 1 is the maximum; inconclusive means response in the unintended direction; inactive means score below 0.9.

Experiments:
[1] = TOX21_p53_BLA_p2_viability: Viability Assessment in the Tox21 HCT-116 p53 Agonism Beta-lactamase Assay, Phase 2 (AID 2283591);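 further: compound exposure lasted 16 h at 37 °C; actives lower the ATP signal meaning cytotoxicity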
In short: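 Cytotoxicity readout: CellTiter-Glo ATP luminescence, 30 min at room temperature, after the beta-lactamase read. Cells were HCT116 exposed 16 h at 37C to compounds pin-transferred at 217-fold dilution from DMSO stocks.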

[2] = biological target: Cellular tumor antigen p53 (Homo sapiens) (UniProt P04637); assay: TOX21_p53_BLA_p2_ratio: Tox21 HCT-116 p53 Agonism Beta-lactamase Assay, Ratio, Phase 2 (AID 2283592)
In short: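 Read-out is the blue/green (460/530 nm, 405 nm excitation) ratio after 2 h CCF4-AM loading, fitted as gain versus DMSO. Compounds, pinned at 217-fold dilution from DMSO stocks, stayed 16 h on HCT-116 beta-lactamase reporter cells seeded 5 h earlier.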

[3] = biological target: Cellular tumor antigen p53 (Homo sapiens) (UniProt P04637); assay: TOX21_p53_BLA_p3_ratio: Tox21 HCT-116 p53 Agonism Beta-lactamase Assay, Ratio, Phase 3 (AID 2283596)
In short: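 Cells were seeded at 4000/well, rested 5 h at 37C, then dosed with DMSO compound solutions (217-fold dilution) for 16 h. CCF4-AM substrate was loaded for 2 h at room temperature, and the 460/530 nm emission ratio was fitted for gain of signal versus DMSO.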

[4] = TOX21_p53_BLA_p5_viability: Viability Assessment in the Tox21 HCT-116 p53 Agonism Beta-lactamase Assay, Phase 5 (AID 2283600)
In short: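 Viability came from CellTiter-Glo ATP luminescence, read after 30 min at room temperature. Before this, HCT-116 p53-bla cells (4000/well) had 16 hours of compound exposure at 37C, with DMSO stocks diluted 217-fold on transfer.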

[5] = biological target: Cellular tumor antigen p53 (Homo sapiens) (UniProt P04637); assay: TOX21_p53_BLA_p4_ratio: Tox21 HCT-116 p53 Agonism Beta-lactamase Assay, Ratio, Phase 4 (AID 2283601)
In short: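 Signal is the blue/green (460nm/530nm) ratio of cleaved versus uncleaved CCF4-AM substrate, read after 2 h substrate loading. Cells were HCT116 carrying the p53-responsive beta-lactamase reporter, dosed 16 h at 37C, 5% CO2; CellTiter-Glo measured in parallel.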

[6] = biological target: Cellular tumor antigen p53 (Homo sapiens) (UniProt P04637); assay: TOX21_p53_BLA_p5_ratio: Tox21 HCT-116 p53 Agonism Beta-lactamase Assay, Ratio, Phase 5 (AID 2283599)
In short: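 Beta-lactamase reporter ratio (blue 460 nm over green 530 nm, 405 nm excitation) after 2 h CCF4-AM loading, in HCT-116 cells exposed 16 h at 37 C to compounds pinned at 217-fold dilution. Increases relative to DMSO baseline scored.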

Measured: outcome

Chain of Cellular tumor antigen p53 (Homo sapiens) (P04637 whole entry, looked up): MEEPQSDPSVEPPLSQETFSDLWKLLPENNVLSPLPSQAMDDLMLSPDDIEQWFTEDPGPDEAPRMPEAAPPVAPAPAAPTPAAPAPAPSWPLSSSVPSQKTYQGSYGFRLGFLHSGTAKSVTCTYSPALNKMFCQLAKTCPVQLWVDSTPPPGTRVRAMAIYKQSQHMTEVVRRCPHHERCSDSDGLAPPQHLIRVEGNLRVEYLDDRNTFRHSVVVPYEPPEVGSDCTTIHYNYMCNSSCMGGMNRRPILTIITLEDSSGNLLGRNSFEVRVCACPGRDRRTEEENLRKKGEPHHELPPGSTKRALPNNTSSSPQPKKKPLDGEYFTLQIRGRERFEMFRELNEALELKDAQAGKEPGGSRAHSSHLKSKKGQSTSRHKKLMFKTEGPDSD

O=S(=O)(O)CCN1CCN(CCO)CC1
inactive: [1] | [2] | [3] | [4] | [5]

C#CCN(C)CCCOc1ccc(Cl)cc1Cl
inactive: [1] | [2] | [3] | [6] | [5]

O=C(Cl)c1ccccc1[N+](=O)[O-]
inactive: [1] | [2] | [3] | [4]

Nc1ncnc(Nc2ccccc2)n1
inactive: [1] | [2] | [3] | [5]

CC(C)CCCC(C)CCCC(C)CCCCC(C)CCCC(C)CCCC(C)C (centres undefined)
inactive: [1] | [2] | [3] | [4] | [5]

CCC(C)O (centres undefined)
inactive: [1] | [2] | [3] | [4]

CCN(Cc1ccncc1)C(=O)C(CO)c1ccccc1 (centres undefined)
inactive: [1] | [2] | [3] | [4]

CCc1nccnc1CC
inactive: [1] | [2] | [3] | [4] | [5]

CC(C)(CO)[C@@H](O)C(=O)NCCC(=O)NCCSSCCNC(=O)CCNC(=O)[C@H](O)C(C)(C)CO
inactive: [1] | [2] | [3] | [6] | [5]

NS(=O)(=O)c1ccccc1OC(F)(F)F
inactive: [1] | [2] | [3] | [4] | [5]

CC(=O)Nc1ccc(C(=O)O)cc1
inactive: [1] | [2] | [3] | [4] | [5]

CC(C)NC[C@@H](O)COc1ccc(CC(N)=O)cc1
inactive: [1] | [2] | [3] | [5]

N[C@@H](C(=O)N[C@@H]1C(=O)N2C(C(=O)O)=C(Cl)CS[C@H]12)c1ccccc1
inactive: [1] | [2] | [3] | [4] | [5]

NC(=O)c1ncn([C@@H]2O[C@H](CO)[C@@H](O)[C@H]2O)c1N
inactive: [1] | [2] | [3] | [4] | [5]

Cc1ccc(S(=O)(=O)NC2CCCCC2)cc1
inactive: [1] | [2] | [3] | [4]

O=C(NCC(O)CO)c1c(I)c(C(=O)NCC(O)CO)c(I)c(N(CCO)C(=O)CO)c1I (centres undefined)
inactive: [1] | [2] | [3] | [4] | [5]
